In PubChem BioAssay (NCI):
About 83,000 compounds went through this panel and 20% of them were active in at least one assay; those are over-represented in the sample as a whole.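 Treatment: one concentration, 48 hours, 96-well format. Scoring: percent growth, with anything below 10 considered active.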 A number with no mark means an inactive call. Activity calls are given as the source filed them.

Legend:
Experiment in all cases: NCI-60 one-dose screen, 48 h (100 = growth as untreated, 0 = no growth, -100 = all killed)
Conditions in all cases: 10 µM unless noted
SR leukemia = tested on: SR leukemia
RPMI-8226 leukemia = tested on: RPMI-8226 leukemia
OVCAR-8 ovarian = tested on: OVCAR-8 ovarian
OVCAR-5 ovarian = tested on: OVCAR-5 ovarian
OVCAR-4 ovarian = tested on: OVCAR-4 ovarian
SK-OV-3 ovarian = tested on: SK-OV-3 ovarian
IGROV1 ovarian = tested on: IGROV1 ovarian
OVCAR-3 ovarian = tested on: OVCAR-3 ovarian
HS 578T breast = tested on: HS 578T breast
NCI/ADR-RES ovarian = tested on: NCI/ADR-RES ovarian
T-47D breast = tested on: T-47D breast
BT-549 breast = tested on: BT-549 breast
MDA-MB-435 melanoma = tested on: MDA-MB-435 melanoma
SW-620 colon = tested on: SW-620 colon
MCF7 breast = tested on: MCF7 breast
HCT-116 colon = tested on: HCT-116 colon
HCC-2998 colon = tested on: HCC-2998 colon
KM12 colon = tested on: KM12 colon

| SMILES | growth (SR leukemia) | growth (RPMI-8226 leukemia) | growth (OVCAR-8 ovarian) | growth (OVCAR-5 ovarian) | growth (OVCAR-4 ovarian) | growth (SK-OV-3 ovarian) [%] | growth (IGROV1 ovarian) | growth (OVCAR-3 ovarian) | growth (HS 578T breast) | growth (NCI/ADR-RES ovarian) | growth (T-47D breast) | growth (BT-549 breast) | growth (MDA-MB-435 melanoma) | growth (SW-620 colon) | growth (MCF7 breast) | growth (HCT-116 colon) | growth (HCC-2998 colon) | growth (KM12 colon) |
| --- | --- | --- | --- | --- | --- | --- | --- | --- | --- | --- | --- | --- | --- | --- | --- | --- | --- | --- |
| C=C1C(=O)O[C@H]2[C@H]1CC/C(CNS(=O)(=O)c1cccc3ccccc13)=C\CC[C@@]1(C)O[C@@H]21 | 10.7% | -16.5% (active) | 38.5% | 61.9% | 42.8% | 107 | 15.4% | 11.1% | 60.9% | 74.3% | 24.5% | 37.2% | 38.1% | -34.9% (active) | 16.2% | -60.7% (active) | 71.5% | 85% |
| CC[C@]12C=CCN3CC[C@@]4(c5cc(NC(=O)CCC(=O)O[C@H]6CC[C@H]7[C@@H]8CCC9=CC(=O)CC[C@@H]9[C@H]8CC[C@]67C)c(OC)cc5N(C)[C@H]4[C@@](O)(C(=O)OC)[C@@H]1OC(C)=O)[C@@H]32 | 40% | 54.6% | 75.6% | 96.1% | 67% | 104 | 61.6% | 80.8% | 73.9% | 80.1% | 53% | 77.6% | 20.7% | 86.9% | 80% | 62.5% | 91.9% | 73.1% |
| Brc1ccc(Nc2csc(-c3ccccn3)n2)cc1 | 97.3% | 98% | 98.6% | 76.6% | 101% | 82.8 | 63.4% | 95.7% | 92.4% | 93.5% | 82.6% | 101% | 100% | 71% | 87.2% | 88.8% | 92.2% | 72.7% |
| c1ccc2c(-c3nccs3)c[nH]c2c1 | 86% | 104% | 106% | 97.3% | 110% | 99.7 | 101% | 103% | 98.3% | 103% | 96.3% | 86.6% | 101% | 99.1% | 79.8% | 95.7% | 107% | 96.3% |
| Clc1ccc(-c2ccc(CNCC3CCNCC3)o2)c(-c2ccccc2)c1 | -60.9% (active) | -54.4% (active) | -66.9% (active) | -90.6% (active) | -38.2% (active) | 45.4 | -64% (active) | -79.9% (active) | -49.8% (active) | -32.5% (active) | -75.2% (active) | -5.56% (active) | -92% (active) | -85.9% (active) | -73.9% (active) | -87.2% (active) | -77.6% (active) | -84.2% (active) |
| Cc1cccc(C)c1N=c1oc2ccc(Cl)cc2nc1-c1ccccc1O | 51.9% | 82.9% | 91.4% | 81.3% | 78.4% | 92.8 | 88.3% | 102% | 84.3% | 86.4% | 37.8% | 107% | 99.3% | 91% | 67.9% | 76.6% | 93.8% | 98.9% |
| Cc1c(C(=O)NCCC(=O)NO)sc2ncnc(Nc3ccc(F)c(Cl)c3)c12 | 111% | 110% | 101% | 108% | 109% | 129 | 106% | 107% | 103% | 101% | 107% | 114% | 102% | 101% | 95.2% | 107% | 105% | 104% |
| OCc1cnccc1NCCCOc1ccccc1 | 99.9% | 100% | 102% | 113% | 102% | 114 | 110% | 107% | 98.7% | 102% | 101% | 108% | 110% | 98.3% | 92.1% | 100% | 97.1% | 106% |
| COc1ccccc1NC(=O)C1CC(c2ccc(F)cc2)=NO1 (stereo unspecified) | 101% | 97.1% | 98.1% | 108% | 102% | 112 | 105% | 110% | 94.1% | 95.8% | 93.9% | 112% | 103% | 102% | 90.8% | 103% | 90.1% | 101% |
| Cn1nc(CC#N)c2c(=N)n(N)cnc21 | 93.4% | 117% | 104% | 93.5% | 114% | 99.8 | 103% | 112% | 114% | 113% | 105% | 122% | 107% | 104% | 100% | 119% | 120% | 102% |
| COc1ccc(-c2[nH][nH]c(=O)c2-c2nc3ccccc3s2)cc1 | 99.2% | 99.4% | 106% | 105% | 109% | 106 | 105% | 110% | 107% | 97.7% | 109% | 97.6% | 101% | 101% | 93.9% | 101% | 99.6% | 101% |
| CN1CCN(C(=O)[C@]23CCC(C)(C)C[C@H]2C2=CC[C@@H]4[C@@]5(C)C/C(=C/c6ccncc6)C(=O)C(C)(C)[C@@H]5CC[C@@]4(C)[C@]2(C)CC3)CC1 | 7.07% (active) | 7.22% (active) | 55.3% | 86.9% | 57.4% | 77.6 | 74.4% | 47.2% | 50.4% | 56.3% | 37% | 80.2% | 48.2% | 33.8% | 18.1% | 16.4% | 43.8% | 45.8% |
| COc1cccc(-c2cc(C(=O)Nc3ccc(/C=C/c4ccc(OC5CCN(C)CC5)cc4)cc3)ccc2OC)c1 | -44.4% (active) | -32.7% (active) | -38.8% (active) | 25.2% | -56.5% (active) | 109 | -56.3% (active) | -82.9% (active) | -22.9% (active) | -11.2% (active) | 53% | 23.1% | -77.4% (active) | -60.5% (active) | -34.9% (active) | -93.4% (active) | 74.9% | -72.8% (active) |
| COc1ccc(-c2nc3sccn3c2/C=C/C(=O)c2ccc3c(c2)OCO3)cc1 | 41.4% | 10.5% | 80.9% | 108% | 46.1% | 170 | 85.1% | 84.8% | 96.9% | 75.7% | 83.9% | 81.8% | 57.6% | 56% | -7.62% (active) | 58.4% | 95.5% | 54.2% |
| Cc1ccc(-c2[nH][nH]c(=O)c2-c2nc3ccccc3s2)cc1 | 97.9% | 96.9% | 105% | 94.4% | 105% | 104 | 106% | 111% | 97.3% | 98% | 103% | 123% | 100% | 93.9% | 97.1% | 100% | 99.7% | 103% |
| CCSCC1CC(O)(c2ccccc2)CC(c2ccc(F)cc2)O1 (stereo unspecified) | -22% (active) | 8.79% (active) | 21.3% | 86.6% | 24.5% | 25.9 | 48.5% | -13% (active) | -14.8% (active) | 24.6% | -4.7% (active) | -0.126% (active) | 5.06% (active) | 8.68% (active) | -11.3% (active) | 1.4% (active) | 69.3% | -47.2% (active) |
| COc1ccc(-c2nc([C@@H](C)Sc3nc(N)cc(N)n3)c(C)s2)cc1OCCN1CCOCC1 | 97.5% | 70.3% | 95.8% | 121% | 106% | 131 | 123% | 102% | 94.2% | 101% | 99.5% | 96.1% | 110% | 107% | 101% | 103% | 83.9% | 104% |
